Reference: PubChem BioAssay (Tox21)
Activity calls are given as the source filed them. The call rests on the fitted dose curve; in most records, active means well fitted curve in the direction sought with a large enough effect in the repeat runs; inconclusive means weak or mixed curves; inactive means flat fitted curve, though single readings scatter. Positions of bridges follow the written chain, without caps; N, C: chain ends. Non-standard residues stand in square brackets, D forms with d. Residues, ends and D or L forms follow the SMILES beside them. *: point of attachment. X1 = CC[C@@H](C)[C@@H](N)C1=N[C@H](C(=O)*)CS1; d(aIle) = CC[C@H](C)[C@@H](N)C(=O)O; dOrn = NCCC[C@@H](N)C(=O)O

Columns and labels:
[1] = qHTS assay to test for compound auto fluorescence at 535 nm (green) in HEK293 cells (AID 720680)
[2] = qHTS assay to test for compound auto fluorescence at 460 nm (blue) in HEK293 cell free culture (AID 720681)
How it was run: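 Test compounds were pinned into cell-free culture medium (DMEM with 10% FBS) and fluorescence was read directly at Ex/Em 405/460 nm. Signals were expressed as fluorescence equivalents of triamterene, with DMSO vehicle as control.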

[3] = qHTS assay to test for compound auto fluorescence at 535 nm (green) in HEK293 cell free culture (AID 720682)
How it was run: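 Each library compound, or DMSO control, is added by pintool to medium alone, comprising DMEM and 10% FBS. Emission at 535 nm following 485 nm excitation is quantified against fluorescein.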

[4] = qHTS assay to test for compound auto fluorescence at 590 nm (red) in HEK293 cell free culture (AID 720683)
How it was run: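 Tox21 10K library compounds were pinned into cell-free DMEM with 10% FBS and fluorescence was read at excitation 540 nm. Activity is expressed as Rose Bengal sodium equivalency.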

[5] = qHTS assay to test for compound auto fluorescence at 590 nm (red) in HepG2 cell free culture (AID 720684)
How it was run: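 Ex 540 / Em 590 nm read of compound in cell-free MEM (10% FBS). Rose Bengal sodium reference.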

[6] = qHTS assay to test for compound auto fluorescence at 460 nm (blue) in HepG2 cell free culture (AID 720685)
How it was run: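 Cell-free plates of MEM plus 10% FBS received 23 nL compound or DMSO vehicle; blue-channel (405/460 nm) intensity scored against triamterene as reference fluorophore.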

[7] = qHTS assay to test for compound auto fluorescence at 535 nm (green) in HepG2 cell free culture (AID 720686)
[8] = qHTS assay to test for compound auto fluorescence at 460 nm (blue) in HepG2 cells (AID 720687)
How it was run: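 Cells (2,000/well in MEM with 10% FBS) attached overnight at 37 C, then were exposed to compound or DMSO for 1 hr at 37 C, 5% CO2. Fluorescence read at Ex/Em 405/460 nm, expressed as triamterene-equivalent signal.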

Measured: Potency

C=CC1=C(C(=O)O)N2C(=O)[C@@H](NC(=O)/C(=N\O)c3csc(N)n3)[C@H]2SC1 (stereo in doubt)
inactive: all assays above

O=C(O)CCCC/C=C(\c1ccccc1)c1cccnc1
inactive: all assays above

C=CC1=C(C(=O)O)N2C(=O)[C@@H](NC(=O)/C(=N/OCC(=O)O)c3csc(N)n3)[C@H]2SC1 (stereo in doubt)
inactive: all assays above

CC/C(=C(/CC)c1ccc(OP(=O)(O)O)cc1)c1ccc(OP(=O)(O)O)cc1
inactive: all assays above

CN=C(N)NCCC[C@H](N)C(=O)O
inactive: all assays above

O=[N+]([O-])c1ccc(O)c2ncccc12
inactive: all assays above

CSCC[C@H](NC(=O)[C@H](Cc1ccc(OS(=O)(=O)O)cc1)NC(=O)[C@@H](N)CC(=O)O)C(=O)NCC(=O)N[C@@H](Cc1c[nH]c2ccccc12)C(=O)N[C@@H](CCSC)C(=O)N[C@@H](CC(=O)O)C(=O)N[C@@H](Cc1ccccc1)C(N)=O
inactive: all assays above

CC(C)=CCC/C(C)=C/CC/C(C)=C/CC/C(C)=C/CC1=C(C)C(=O)c2ccccc2C1=O
inactive: all assays above

O=C(O)COc1ccccc1/C=N/NC(=O)c1ccncc1
inactive: all assays above

Cc1cc(CC(C)CC(C)(C)C)n(O)c(=O)c1 (stereo unspecified) (tested in a mixture with another compound)
inactive: all assays above

CON=C1C[C@]2(C[C@@H]3C[C@@H](C/C=C(\C)C[C@@H](C)/C=C/C=C4\CO[C@@H]5[C@H](O)C(C)=C[C@@H](C(=O)O3)[C@]45O)O2)O[C@H](/C(C)=C/C(C)C)[C@H]1C
inactive: all assays above

CCCCCCCCCCCCCCCCC(C(=O)O)C(O)(CC(=O)O)C(=O)O (stereo unspecified)
inactive: all assays above

CC12CCC(C[N+](C)(CCC[N+](C)(C)C)C1)C2(C)C (stereo unspecified)
inactive: all assays above

N=C(N)c1ccc(/C=C/c2ccc(C(=N)N)cc2O)cc1
inactive: all assays above

CCC(NC(C)C)C(O)c1ccc(O)c(O)c1 (stereo unspecified)
inactive: all assays above

CC12CCC(C1)C(C)(C)C2=O (stereo unspecified)
inactive: all assays above

CCCn1c(=O)[nH]c(=O)c2[nH]cnc21
inactive: all assays above

COc1cccc2c1[C@@H]1CN(CCCCn3c(=O)[nH]c4c(sc5ncc(-c6ccccc6)nc54)c3=O)C[C@@H]1CO2
inactive: all assays above

CC[C@H]1OC(=O)C[C@@H](O)[C@H](C)[C@@H](O[C@@H]2O[C@H](C)[C@@H](O[C@H]3C[C@@](C)(O)[C@@H](O)[C@H](C)O3)[C@H](N(C)C)[C@H]2O)[C@@H](CC=O)C[C@@H](C)C(=O)/C=C/C(C)=C/[C@@H]1CO[C@@H]1O[C@H](C)[C@@H](O)[C@@H](OC)[C@H]1OC
inactive: all assays above

CCCC(CCC)C(=O)OC1C[C@H]2CC[C@@H](C1)[N+]2(C)C (stereo partly specified)
inactive: all assays above

S=C1NC=NC2N=CNC12 (stereo unspecified)
inactive: all assays above

CC[C@@H](C)[C@@H](N)C1=N[C@H](C(=O)N[C@@H](CC(C)C)C(=O)N[C@@H](CCC(=O)O)C(=O)N[C@@H](C(=O)N[C@@H]2CCCCNC(=O)[C@@H](CC(N)=O)NC(=O)[C@@H](CC(=O)O)NC(=O)[C@@H](Cc3cnc[nH]3)NC(=O)[C@@H](Cc3ccccc3)NC(=O)[C@@H]([C@H](C)CC)NC(=O)[C@@H](CCCN)NC2=O)[C@@H](C)CC)CS1 (X1-LE[d(aIle)][dK][dOrn][dI][dF][dH][dD][dN]; lactam 4-C)
inactive: all assays above
